Where “and” joins values, the source holds several entries; their conditions need not be identical. Equal values may be shown once. About 83,000 compounds went through this panel and 20% of them were active in at least one assay; those are over-represented in the sample as a whole.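 In brief: 96-well plates, 48 h treatment, single concentration, percent growth endpoint.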 Values without a mark were called inactive. Calls of active or inactive are those of the source. How the source made its calls: active means growth percent below 10; inactive means the rest.
Key:
Test in all cases: NCI-60 one-dose screen, 48 h (100 = growth as untreated, 0 = no growth, -100 = all killed)
Details in all cases: 10 µM unless noted
NCI-H226 lung = system: NCI-H226 lung
NCI-H322M lung = system: NCI-H322M lung
HOP-62 NSCLC = system: HOP-62 NSCLC
NCI-H460 lung = system: NCI-H460 lung
HOP-92 NSCLC = system: HOP-92 NSCLC
NCI-H522 lung = system: NCI-H522 lung
A549/ATCC NSCLC = system: A549/ATCC NSCLC
786-0 renal = system: 786-0 renal
COLO 205 colon = system: COLO 205 colon
NCI-H23 lung = system: NCI-H23 lung

SMILES | growth (NCI-H226 lung) | growth (NCI-H322M lung) | growth (HOP-62 NSCLC) | growth (NCI-H460 lung) | growth (HOP-92 NSCLC) | growth (NCI-H522 lung) | growth (A549/ATCC NSCLC) | growth (786-0 renal) | growth (COLO 205 colon) | growth (NCI-H23 lung)
CCN(CC)C(=O)c1cccnc1 | 110% | 123% | 119% | 111% | 117% | 98.9% | 102% | 99.4% | 115% | 
O=C(/C=C/c1ccccn1)c1ccccc1O | 93.2% and 97.3% |  | 79.5% and 72.2% | 65.2% and 101% | 75.5% and 34.2% | 67.8% and 28.4% | 55.3% and 79.7% | 90.6% and 91.4% | 63.6% and 65.4% | 73.9% and 81.3%
O=C(O)c1cc(C(=O)O)cc([N+](=O)[O-])c1 | 102% |  |  | 110% | 111% | 94.3% | 106% | 101% | 110% | 
O=C1c2ccccc2C(=O)N1/N=C/c1ccc2c(c1)OCO2 | 101% |  | 104% | 112% | 74.4% | 64.5% |  | 104% | 99.5% | 120%
CCOC(=O)c1sc(N)nc1-c1ccccc1 | 98.7% |  | 87.9% | 104% |  | 95.5% | 101% | 95.1% | 102% | 101%
COc1cc(C(=O)N/N=C/c2ccc(N(C)C)cc2)cc(OC)c1OC | 71.9% |  | 49% | 3.54% (active) | 46.8% |  | 18.4% | 42.2% | -25.7% (active) | 19.4%
CC(=O)Oc1cc(C(=O)O)cc(OC(C)=O)c1OC(C)=O | 96.4% and 89.6% |  | 88.8% and 99% | 113% and 108% | 99.1% and 107% | 100% and 93.4% | 103% and 90.1% | 111% and 102% | 125% and 122% | 103% and 97.3%
O=C=NC(c1ccccc1)(c1ccccc1)c1ccccc1 | 111% |  | 143% | 111% | 110% | 90.2% | 107% | 95% | 101% | 
Cc1nn(-c2ccccc2)nc1C(=O)Nc1ccccc1C(=O)NCC1CC1 | 98.1% and 45.7% |  | 96.7% and 46.1% | 94.3% and 26.8% | 75.8% | 91.9% |  | 110% and 35.1% | 95.3% and 52.8% | 102% and 77.6%
O=C1c2c(O)cc(O)cc2OC(c2ccc(O)c(O)c2)C1O (configuration not stated) | 109% | 126% | 110% | 107% | 108% |  | 105% |  | 119% | 
Nc1nc2ncc(CNc3ccc(C(=O)N[C@@H](CCc4nn[nH]n4)C(=O)O)cc3)nc2c(=O)[nH]1 | 98.7% and 93.8% |  | 103% and 92.1% |  | 93.4% and 78.5% | 101% and 84.6% | 106% and 95.3% | 106% and 109% | 107% and 110% | 95.7% and 95.5%
c1ccc(N(c2ccccc2)c2ccccc2)cc1 | 104% | 97.6% |  | 111% | 112% | 95.9% | 99% | 97.9% | 113% | 
